Rows were chosen to be rich in hits. Some 13% of all compounds tested hit in one or more screens of this group.
HCMV antiviral = human cytomegalovirus inhibition; actives 4.5% (n = 410,000); HFF cells, HCMV-luciferase reporter, 72 h; stronger effect = lower value; activity change, negative = inhibition, % at 57.5 µM; AID 1259415; in the data active means activity change below about -60%; inconclusive means no clear call, values can overlap the other calls; inactive means above about -39%; further: on the % scale 0 is the no-effect control and ±100 the full control effect
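Compounds were evaluated in HFFs infected with an HCMV luciferase reporter virus (MOI 1 PFU/cell). Luciferase in lysates collected 72 h post infection served as the replication measure.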
HCV inh = blocks hepatitis C virus; Huh7.5.1 HCVcc-Cre infection, luciferase reporter, 44 h; Potency, µM (doses to about 41.8 µM), for inactives: at the top dose activity change, negative = inhibition, usual class: inhibitors; actives 3.4% (n = 340,000); AID 651820; further: potency means the concentration at half of the fitted maximal effect; on the % scale 0 is the no-effect control and ±100 the full control effect
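Infectious HCV cell culture screen: compound-treated cells (1,000/well, pre-plated 4 h) are infected with HCVcc-Cre at roughly 0.5 moi and grown 44 h. Infection is quantified by luciferase signal after 15 min substrate incubation at room temperature.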
Pf growth 48h = inhibits P. falciparum growth in the first generation, 48 h. actives 5.9% (n = 310,000). Potency, µM (top dose mostly 28.7 µM), for inactives: at the top dose activity change, negative = inhibition, most hits filed as inhibitors. P. falciparum luciferase growth in erythrocytes, 48 h; further: potency means the concentration at half of the fitted maximal effect; on the % scale 0 is the no-effect control and ±100 the full control effect
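Growth was read as firefly luciferase luminescence after a 48 h, 37 C, 5% CO2 exposure of compounds to reporter-bearing P. falciparum cultures (0.1% parasitemia, 2% hematocrit final) in Albumax-supplemented RPMI 1640.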
Pf growth 96h = P. falciparum growth inhibition at 96 hour, primary screen for plastid delayed-death inhibitors; P. falciparum luciferase reporter growth, 96 h; Potency, µM (series often up to 28.7 µM), inactives show top-dose activity change, negative = inhibition, most hits filed as inhibitors; actives 6.9% (n = 320,000); AID 504834; further: potency means the concentration at half of the fitted maximal effect; on the % scale 0 is the no-effect control and ±100 the full control effect
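P. falciparum expressing integrated firefly luciferase grown in erythrocytes (2% hematocrit, 0.05% parasitemia final) with compounds for 96 hours at 37 C, 5% CO2. Growth inhibition read as loss of luminescence after adding luciferase detection reagent.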
HCV inh confirm = HCV inhibition, cherry-pick confirmation; shares compounds with HCV inh; HCVcc-Cre infectious virus cell assay, luciferase, inhibition; Potency, µM (highest dose often 41.8 µM), inactives show at the highest dose activity, negative = inhibition, most hits filed as inhibitors; actives 78% (n = 640); AID 720575; further: potency means the concentration at half of the fitted maximal effect; nearly all actives have a fitted effect of over 80% in size
HCV cytotox = counter-screen for HCV inhibitors: host cell cytotoxicity; shares compounds with HCV inh; HCV host cell line cytotoxicity counterscreen; Potency, µM (series often up to 41.8 µM), for the others: at the top dose activity change, negative = cytotoxicity, hits mostly inhibitors; actives 22% (n = 640); AID 720576;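 further: potency means the concentration at half of the fitted maximal effect; 44 h compound exposure; on the % scale 0 is the no-effect control and ±100 the full control effect; nearly all actives have a fitted effect of over 55% in size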
* marks the source's active call; other numbers are inactive results; [ ] = another dose, or the depositor's remark. Unless noted, the call rests on the fitted dose curve; in most records, active means well fitted curve in the direction sought with a large enough effect; inconclusive means small, poorly fitted or top-dose-only effect, or another doubt; inactive means no such curve, though single readings can be large; an effect the other way counts as inactive or inconclusive.

How did Cc1ccc(NC2=C/C(=N\S(=O)(=O)c3cccs3)c3ccccc3C2=O)c(C)c1 do in these assays?
HCV inh: 5.62µM*; Pf growth 48h: 0.0928µM*; Pf growth 96h: 0.0329µM*; HCV inh confirm: 2.5µM*; HCV cytotox: 3.53µM*

Results for COC(=O)c1cc2c(C)cc3ccc(C)cn3c-2c1C(=O)OC ?
HCMV antiviral: -21.4; HCV inh: 3.98µM*; Pf growth 48h: -2.2%; HCV inh confirm: 11.2µM*; HCV cytotox: 43.3%

How did COc1ccc(CNc2cccc3[nH]c(C(F)(F)F)nc23)cc1OC do in these assays?
HCMV antiviral: 1.5; HCV inh: 5.62µM*; Pf growth 48h: 1.47µM*; Pf growth 96h: -10.6%; HCV inh confirm: 22.3µM*; HCV cytotox: 3.5%

Results for COc1cc2c(cc1OC)C(C)N(C(=O)[C@@H](NC(=O)c1ccccc1)C(C)C)CC2 (some centres not stated) ?
HCMV antiviral: inconclusive; HCV inh: 1.41µM*; Pf growth 48h: 0.0%; Pf growth 96h: 12.2%; HCV inh confirm: inconclusive; HCV cytotox: 5.6%

How did COc1ccc(N(C)C(=O)c2cn(CC(C)C)c(=O)c3cc(OC)c(OC)cc23)c(OC)c1 do in these assays?
HCMV antiviral: -0.6; HCV inh: -15.2%; Pf growth 96h: inconclusive

How did COc1ccc(NC(=S)NCCSc2ccc(Cl)cc2)c(OC)c1 do in these assays?
HCMV antiviral: -26.0; HCV inh: 5.62µM*; Pf growth 48h: -23.7%; Pf growth 96h: -9.0%; HCV inh confirm: 25µM*; HCV cytotox: -23.8%

How did CCOC(=O)c1c(NC(=O)/C=C/c2ccc(C(C)C)cc2)sc2c1CCC2 do in these assays?
HCMV antiviral: -27.5

What do the screens show for `CCCn1c(NC(=O)c2cccc(S(=O)(=O)N3CCCC3)c2)nc2ccccc21`?
HCMV antiviral: -96.9*; HCV inh: 5.01µM*; Pf growth 48h: inconclusive; Pf growth 96h: 9.28µM*; HCV inh confirm: 9.95µM*; HCV cytotox: 8.87µM*

Results for COc1nc(Nc2nc3ccccc3c(=O)[nH]2)nc2ccc(C)cc12 ?
HCMV antiviral: -100.3*; HCV inh: 3.16µM*; Pf growth 48h: 2.62µM*; Pf growth 96h: inconclusive; HCV inh confirm: 7.05µM*; HCV cytotox: inconclusive

Results for CCCC(C(=O)Nc1cc(S(=O)(=O)N2CCOCC2)ccc1OC)c1ccccc1 (configuration not stated) ?
HCMV antiviral: -9.6; HCV inh: -27.9%; Pf growth 48h: inconclusive; Pf growth 96h: inconclusive

How did CCCOc1ccc(/C=C/C(=O)Nc2ccc([N+](=O)[O-])cc2)cc1 do in these assays?
HCMV antiviral: -69.6*; HCV inh: 3.55µM*; Pf growth 48h: inconclusive; Pf growth 96h: inconclusive; HCV inh confirm: 7.91µM*; HCV cytotox: 19.9µM*

What do the screens show for `C/C(CCc1oc2ccccc2c1-c1ccc(C)o1)=N/O`?
HCMV antiviral: -21.1; HCV inh: 7.94µM*; Pf growth 48h: 7.2%; Pf growth 96h: 18.8%; HCV inh confirm: 25µM*; HCV cytotox: 16.0%

What do the screens show for `CCCNC(=O)Cn1c(=O)/c(=C/c2ccc(-c3cccc([N+](=O)[O-])c3)o2)s/c1=C\C(=O)C(C)(C)C`?
HCMV antiviral: -33.9; HCV inh: -2.4%

What do the screens show for `CC(C)NC(=O)c1sc2ncccc2c1-n1cccc1`?
HCMV antiviral: 19.6

How did COc1ccccc1NC(=O)c1ccc(NC(=O)c2cc3c(s2)CCC3)cc1 do in these assays?
HCMV antiviral: -24.2; HCV inh: 8.91µM*; Pf growth 48h: inconclusive; Pf growth 96h: inconclusive; HCV inh confirm: 8.87µM*; HCV cytotox: 17.0%

How did CN(C)CCNC(=O)c1ccc(COc2ccc(Cl)cc2Cl)cc1 do in these assays?
HCMV antiviral: 51.2; HCV inh: 7.94µM*; Pf growth 48h: inconclusive; Pf growth 96h: 34.6%; HCV inh confirm: 15.8µM*; HCV cytotox: -40.8%

What do the screens show for `COc1ccc(NC(=O)CSc2nc3nc(C)c(Cc4ccccc4Cl)c(C)n3n2)cc1OC`?
HCMV antiviral: -4.6

How did COc1cccc(NC(=O)C2CCCN(S(=O)(=O)c3ccc4[nH]c(=O)ccc4c3)C2)c1 (configuration not stated) do in these assays?
HCMV antiviral: 0.2

Results for CCCN1C(=O)COCc2cc(-c3ccc(N(C)C)cc3)ccc21 ?
HCMV antiviral: 74.9

What do the screens show for `Cc1c(C(=O)OC/C(O)=C(\C#N)c2nc3ccccc3[nH]2)oc2ccc(Br)cc12`?
HCMV antiviral: 0.2; HCV inh: 21.1%; Pf growth 48h: -4.8%; Pf growth 96h: inconclusive

What do the screens show for `CCOc1ccc(CCNC(=O)CSCc2nc(-c3cccc(C)c3)oc2C)cc1OCC`?
HCMV antiviral: -24.4

What do the screens show for `CCOc1cc2c(cc1OCC)C(CC(=O)O)N(C(=O)Nc1ccc(Br)c(C)c1)CC2` (configuration not stated)?
HCMV antiviral: 108.3

How did CCOc1ccc(CCn2c3c(c(=O)[nH]c2=O)C(NC(=O)c2cccc(F)c2)(C(F)(F)F)C(=O)N3)cc1OCC (configuration not stated) do in these assays?
HCMV antiviral: 1.7

How did O=C(/C=C/c1ccccc1)Nc1cccc(C(=O)NCCCCc2ccccc2)c1 do in these assays?
HCMV antiviral: 27.1; HCV inh: 2.51µM*; HCV inh confirm: 11.2µM*; HCV cytotox: 7.6%

Results for Cn1c(=O)c(C(=O)c2ccccc2)nc2ccccc21 ?
HCMV antiviral: -3.8; HCV inh: 25.7%; Pf growth 96h: 1.4%

What do the screens show for `COc1nn(-c2ccccc2)c(=O)c(Cl)c1Cl`?
HCMV antiviral: -102.2*; HCV inh: 3.98µM*; Pf growth 48h: -34.7%; Pf growth 96h: inconclusive; HCV inh confirm: 8.87µM*; HCV cytotox: 7.91µM*

How did CSc1scc2c1-c1nc(SCC(=O)C(C)(C)C)ncc1CC2 do in these assays?
HCMV antiviral: inconclusive; HCV inh: 8.91µM*; Pf growth 48h: 9.28µM*; Pf growth 96h: 9.28µM*; HCV inh confirm: 25µM*; HCV cytotox: -15.6%

How did COc1ccc(NC(=O)c2ccccc2OCc2c(C)noc2C)cc1OC do in these assays?
HCMV antiviral: 33.7; HCV inh: inconclusive; Pf growth 48h: -7.5%; Pf growth 96h: -7.3%; HCV inh confirm: inconclusive; HCV cytotox: 15.0%

How did CCc1nnc(NC(=O)c2ccc(NC(=O)C(C)C)cc2)s1 do in these assays?
HCMV antiviral: 86.9; HCV inh: -19.1%; Pf growth 48h: 40.2%; Pf growth 96h: 26.2%

Results for S=c1[nH]nc(COc2ccccc2)n1/N=C/c1ccc(Cl)cc1 ?
HCMV antiviral: 13.1; HCV inh: 3.0%; Pf growth 48h: 9.6%; Pf growth 96h: 1.2%

How did CC(=O)c1cc(-c2ccc(F)cc2)n(CCC(=O)NC2CCCCC2)c1C do in these assays?
HCMV antiviral: 0.0

Source: PubChem BioAssay
